Experimental findings from PubChem BioAssay (Tox21) are described below.

Records with an inconclusive call do not appear. Entries that show only a call come without a potency. Activity calls are given as the source filed them. Calls follow the shape of the dose curve; as a rule, active = well fitted activation curve with a large enough effect in the signal ratio in the repeat runs (not every such curve was filed as active); inconclusive = weak or mixed curves, or effect the other way; inactive = flat fitted curve, though single readings scatter; the % refers to the signal ratio.
Potency is read from the fitted curve at half-maximal effect.

A short description of the assay: qHTS assay to identify small molecule agonists of the endoplasmic reticulum stress response signaling pathway (AID 1159516). The conditions noted are these: ESRE-bla HeLa, ER stress beta-lactamase reporter, 5 h; series mostly up to 61 µM; activation: at the top concentration. The text has this: National Center for Advancing Translational Sciences [NCATS]
NIH Chemical Genomics Center [NCGC]
U.S. Environmental Protection Agency [EPA]
National Institutes of Environmental Health Sciences [NIEHS]
National Toxicology Program [NTP]
U.S. Food and Drug Administration [FDA]
Endoplasmic Reticulum (ER) plays an important role in cellular signaling, protein folding/maturation, stress response, lipid biosynthesis, calcium storage and release etc. Under stress conditions, proteins in ER misfold or unfold, and leading to the expression of ER stress responsive genes. ER stress has been associated with a variety of pathophysiological conditions such as cancer, inflammation, neurodegenerative diseases, diabetes, ischemic heart disease etc. To identify the compounds that induce ER stress response, an ER stress reporter cell line, CellSensor ESRE-bla HeLa (Life Technologies, Carlsbad, CA) containing a beta-lactamase reporter gene under control of the Endoplasmic reticulum Stress Response Element (ESRE) was used to screen Tox21 10K compound library.
Tox21 Assay Protocol Summary:
ESRE-bla HeLa cells were dispensed at 1,500 cells/6 uL of assay medium per well into black wall/clear-bottom 1536-well plates using a Multidrop Combi (ThermoFisher Scientific, Waltham, MA) dispenser. After the assay plates were incubated at 37 C and 5% CO2 for an overnight, 23 nL of compounds dissolved in DMSO, positive controls or DMSO only was transferred to the assay plate by a Pintool station (Kalypsys, San Diego, CA). The assay plates were incubated at 37 C and 5% CO2 for 5 hr. One uL of LiveBLAzer B/G FRET substrate (Life Technologies) was added using a Flying Reagent Dispenser (Aurora Discovery, San Diego, CA) and the plates were incubated at room temperature for 2 hr. Fluorescence intensity (405 nm excitation, 460 nm and 530 nm emissions) was measured using an Envision plate reader (PerkinElmer, Shelton, CT).
As for `CC(C)[C@@H]1CC[C@@H](C)CC1=O`, the Potency result was “inactive”.

On to `Nc1ccc(O)c(N)c1`, for which the “activation” value was -2.36% (inactive).

For `Cc1cccc(Nc2ccccc2C(=O)O)c1C`, the Potency result was “inactive”.

In the case of `C=C[Si](OCCOC)(OCCOC)OCCOC`, the Potency entry was “inactive”.

Turning to `CC(C)(C)c1cccc(C(C)(C)C)c1O`, the Potency result was “inactive”.

`FC(F)(F)C(Cl)Br` (stereo not given): the Potency result was “inactive”.

Turning to `CCCCCCC(C)O` (stereo not given), the Potency result is “inactive”.

On to `Cc1ccc(C)c(O)c1`, for which the Potency result is “inactive”.

As for `Nc1cc([N+](=O)[O-])ccc1C(=O)O`, the “activation” value is -2.24% [at 78.8 µM] (inactive).

Take `CC(=O)[C@@]1(O)CC[C@H]2[C@@H]3C[C@H](C)C4=CC(=O)C=C[C@]4(C)[C@@]3(F)[C@@H](O)C[C@@]21C`: the Potency result is “inactive”.

In the case of `C=CC(=O)OCCCC`, the “activation” value is -2.98% (inactive).

As for `C=C[C@@]1(C)CC(=O)[C@]2(O)[C@@]3(C)[C@@H](O)CCC(C)(C)[C@@H]3[C@H](O)[C@H](OC(C)=O)[C@@]2(C)O1`, the “activation” value is 2.88% (inactive).

Turning to `OC[C@@H](O)[C@@H](O[C@@H]1O[C@H](CO)[C@H](O)[C@H](O)[C@H]1O)[C@H](O)[C@@H](O)CO`, the Potency entry is “inactive”.

Regarding `O=[Se](O)O`, the Potency entry is “inactive”.

In the case of `NCCN`, the Potency entry is “inactive”.

For `Cc1ccc(S(=O)(=O)NCl)cc1`, the Potency result is “inactive”.

For the molecule `CC1(C)NC(=O)N(c2ccc([N+](=O)[O-])c(C(F)(F)F)c2)C1=O`, the “activation” value is -3.09% (inactive).

On to `Cc1ccc(C(C)(C)C)c(O)c1`, for which the “activation” value is 6.3% (inactive).

Turning to `C[C@]12CC[C@@H]3c4ccc(O)cc4CC[C@H]3[C@@H]1CC[C@@H]2O`, the “activation” value was -3.43% (inactive).

As to `CN(Cc1cnc2nc(N)nc(N)c2n1)c1ccc(C(=O)N[C@@H](CCC(=O)O)C(=O)O)cc1`, the “activation” value is -3.2% (inactive).

Regarding `OCCNCCO`, the Potency result was “inactive”.

Consider `C[C@]12CC[C@@H]3c4ccc(O)cc4CC[C@H]3[C@@H]1CC[C@H]2O`, for which the Potency entry was “inactive”.

Turning to `O=S1(=O)CCCO1`, the Potency result is “inactive”.

Consider `C=CCOC(=O)C(=C)C`, for which the “activation” value is 1.24% (inactive).

In the case of `COc1ccc(C(=O)c2ccccc2O)c(O)c1`, the Potency entry was “inactive”.

For `IC(I)I`, the “activation” value was 3.77% (inactive).

In the case of `c1ccc2cc3ccccc3cc2c1`, the Potency is 56.7 µM (active).

`CCCCCC1C(=O)CCC1CC(=O)OC` (stereo not given): the Potency entry is “inactive”.

Regarding `CCCCCCCCCCC(CO)CCCCCCCC` (stereo not given), the Potency entry is “inactive”.

For `Cc1ccc(C(C)(C)C)cc1`, the “activation” value was 0.455% (inactive).

`CCCCCCCC/C=C\CCCCCCCC(=O)O`: the Potency entry is “inactive”.

Turning to `C1CN(SSN2CCOCC2)CCO1`, the “activation” value is -9.5% (inactive).

For the molecule `CCCCCC=O`, the Potency entry is “inactive”.

Regarding `Nc1ccc2c(O)cc(S(=O)(=O)O)cc2c1`, the Potency result was “inactive”.

For the molecule `CC(=O)O[C@]1(C(C)=O)CC[C@H]2[C@@H]3C=C(Cl)C4=CC(=O)CC[C@]4(C)[C@H]3CC[C@@]21C`, the “activation” value was -7.15% (inactive).

On to `O=C1OC2(c3ccccc31)c1cc(I)c(O)c(I)c1Oc1c2cc(I)c(O)c1I`, for which the “activation” value is 2.84% (inactive).

Consider `Cc1ccc(N)c([N+](=O)[O-])c1`, for which the Potency result is “inactive”.

Turning to `O=C(O)c1ccc(O)cc1`, the “activation” value was -2.57% (inactive).

In the case of `C=CN1CCCC1=O`, the “activation” value is -0.454% (inactive).

On to `O=C(O)COCCN1CCN(C(c2ccccc2)c2ccc(Cl)cc2)CC1` (stereo not given), for which the Potency result was “inactive”.
